Screening results (PubChem BioAssay)
D2 PAM-1: HTS Assay for Positive Allosteric Modulators of the Human D2 Dopamine Receptor: Primary Screen for Potentiators; D(2) dopamine receptor (Homo sapiens), P14416; HEK293 T-REx D2, calcium flux, EC20 dopamine potentiation; potentiation, % at 10 µM; 0.34% of 340,000 active; AID 485347, 2010;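 active = potentiation over 3 SD above the plate norm, cut at about 30% in these data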
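Potentiation of an EC20 dopamine calcium response is measured in a force-coupled, tetracycline-inducible Hek293 Trex D2 line. Compound-only kinetic reads over 180 s flag agonists before dopamine addition.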
D2 antagonist: HTS Assay for Allosteric Antagonists of the Human D2 Dopamine Receptor: Primary Screen for Antagonists. D(2) dopamine receptor (Homo sapiens), P14416. HEK293 TREx D2 cells, calcium flux, dopamine EC80. inhibition, % at 10 µM. 2% of 340,000 active. AID 485344, 2010; in the data active = inhibition above about 30%; inactive = below that, where a call was filed
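Overnight-induced (tetracycline, 30 C) HEK293 T-REx cells carrying force-coupled D2 receive a no-wash calcium dye, then compound, then EC80 dopamine at 180 s; signals are read kinetically throughout.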
D2 ag-1: HTS Assay for Allosteric Agonists of the Human D2 Dopamine Receptor: Primary Screen for Agonists; D(2) dopamine receptor (Homo sapiens), P14416; HEK293 T-REx D2 cells, calcium flux agonist mode; activation, % at 2 µM; 0.53% of 340,000 active; AID 485358, 2010;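 active = activation over 3 SD above normal in the single-dose calcium agonist read, cut at about 30% in these data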
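HEK293 Trex D2 cells, tetracycline-induced, o/n 30 C 5% CO2; no-wash Ca dye, RT 30–90 min; 10-cycle baseline, 23 nl cpd added, kinetic Ca read 180 s; agonist hits = positive Ca response.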
D2 ag-2: Beta-Arrestin HTS for Positive Allosteric Modulators of the Human D2 Dopamine Receptor: Agonists; D(2) dopamine receptor (Homo sapiens), P14416; DiscoveRx PathHunter D2 beta-arrestin, luminescence, 90 min; 100% = 57 uM dopamine signal; activation, % (test concentration not listed); 0.084% of 360,000 active; in the data active = activation above about 40%; inconclusive = between about 15% and that limit
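Agonist mode: compounds alone added to overnight-plated D2 PathHunter cells for 90 min at 37 C, with 57 uM final dopamine (EC100) defining full response. Beta-arrestin recruitment detected by chemiluminescent reagent, read after 1 h at ambient temperature.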
D2 PAM-2: Beta-Arrestin HTS for Positive Allosteric Modulators of the Human D2 Dopamine Receptor: Potentiators. 0.23% of 360,000 active. potentiation, % (concentration not given with the values). AID 624464, 2012. DiscoveRx D2 beta-arrestin cells, luminescence, 90 min; 100% = 57 uM dopamine signal. D(2) dopamine receptor (Homo sapiens), P14416; in the data active = potentiation above about 50%; inconclusive = mostly about 30% to 49%
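PathHunter beta-arrestin assay in DiscoveRx D2 cells. Compounds were added with an EC20 of dopamine (50 nM final) for 90 min at 37 deg C. Luminescence was read 1 h after detection reagent, with 57 uM dopamine as the EC100 control.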
D3 arrestin ag: qHTS of D3 Dopamine Receptor Agonist: D3 Dopamine Receptor B-arrestin Agonist Confirmatory Assay; shares compounds with D2 ag-1; DiscoveRx D3 beta-arrestin cells, luminescence, 90 min; Potency, µM (series often up to 76.9 µM), actives largely listed as activators; 4% of 2,300 active; AID 720506, 2013; also: nearly all actives have a fitted effect of over 70% in size
Target sequence (P35462 whole entry, looked up): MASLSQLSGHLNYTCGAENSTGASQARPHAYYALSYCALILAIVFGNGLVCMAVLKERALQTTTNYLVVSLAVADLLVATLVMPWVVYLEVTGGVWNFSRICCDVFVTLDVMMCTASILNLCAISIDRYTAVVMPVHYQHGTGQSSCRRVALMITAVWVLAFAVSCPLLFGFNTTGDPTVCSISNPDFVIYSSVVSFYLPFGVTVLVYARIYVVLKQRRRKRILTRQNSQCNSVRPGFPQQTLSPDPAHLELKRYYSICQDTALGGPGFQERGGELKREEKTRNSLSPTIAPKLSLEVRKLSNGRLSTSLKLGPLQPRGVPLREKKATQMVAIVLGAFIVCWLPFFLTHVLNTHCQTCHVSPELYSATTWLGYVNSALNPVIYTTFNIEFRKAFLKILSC
D2 ag-3: qHTS of D3 Dopamine Receptor Agonist: D2 Dopamine Receptor B-arrestin Agonist Counterscreen; 5.9% of 2,300 active; Potency, µM (highest dose often 76.9 µM), actives largely listed as activators; AID 720507, 2013; shares compounds with D2 ag-1; DiscoveRx PathHunter D2 beta-arrestin, luminescence, 90 min; response scale: percent relative to full dopamine signal; also: nearly all actives have a fitted effect of over 70% in size
Numbers stand for hits; n = inactive; u = inconclusive; x = not tested or not shown. Sampled rows, rich in hits. Any-hit rate of the full collection: about 2.4%. Unless noted, calls follow the shape of the dose curve; as a rule, active = well fitted activation curve with a large enough effect; inconclusive = small, poorly fitted or top-dose-only effect; inactive = flat fitted curve, though single readings scatter.

SMILES	D2 PAM-1	D2 antagonist	D2 ag-1	D2 ag-2	D2 PAM-2	D3 arrestin ag	D2 ag-3
COc1cccc(-n2cc(CNCc3c(C(=O)N(C)C)nc4ccc(Cl)cn34)cn2)c1	n	x	x	n	n	n	n
CC(=O)Nc1cccc(C(=O)OCc2csc(CC(=O)Nc3ccccc3C)n2)c1	n	n	n	n	n	n	n
CCCCN(CC)CCCNC(=O)CN1C(=O)CSc2ccc(S(=O)(=O)N3CCOCC3)cc21	n	n	n	n	n	n	n
O=CNc1ccccc1	n	n	n	n	n	n	n
COc1ccccc1NC(=O)N1CCCC1C(=O)Nc1nnc(C(C)C)s1 (stereo not given)	n	n	n	n	n	x	x
Cc1cc(=O)n(Cc2c(F)cccc2Cl)c2c1c(C)nn2-c1cccc(F)c1	n	x	n	x	x	x	x
CCCCCn1c(-c2ccc(OC)c(OC)c2)nc2ccccc21	n	x	n	x	x	x	x
Cc1ccccc1OCCN1C(=O)C(=O)c2cccc(C)c21	n	n	n	n	n	x	x
Cc1ccc(NC2(c3ccccc3)C(=O)c3ccccc3C2=O)cc1F	n	x	n	x	x	x	x
CCOC(=O)c1sc(NC(=O)c2c(CC)noc2C)nc1C	n	n	n	n	n	n	n
COC(=O)[C@@]1(Cc2ccc(OC)cc2)[C@@H]2[C@@H](CC(=O)[C@H]2CC(=O)C(=O)N(C)C)CN1C(=O)c1ccccc1	n	n	n	n	n	x	x
Cc1ccc(NC(=O)c2ccc(NC(=O)N3CCSc4ncccc43)cc2)cc1Cl	n	x	n	x	x	x	x
COc1ccc(C2CC(c3ccc(Cl)cc3)Nc3nc(NC(=O)c4ccco4)nn32)cc1 (stereo not given)	n	n	n	n	n	x	x
CCCCn1c(N)c(N(CCC(C)C)C(=O)C2CC(=O)N(CCc3ccc(OC)c(OC)c3)C2)c(=O)[nH]c1=O (stereo not given)	n	n	n	n	n	n	n
Cc1ccc(OCCCCn2cnc3ccccc32)c(C)c1	n	n	n	n	n	x	x
O=C(NCC(c1ccco1)N1CCN(c2ccccc2)CC1)c1cccs1 (stereo not given)	n	n	n	n	n	n	n
COC(=O)[C@@]1(Cc2ccc(F)cc2)[C@H]2c3cc(C(=O)N4CCCC4)n(CCO)c3C[C@H]2CN1C(=O)c1ccccc1	n	n	n	n	n	x	x
CC1CCCN(CCCOc2ccc(Cl)cc2Br)C1 (stereo not given)	n	n	n	n	n	x	x
O=C(CCN1CCOCC1)NNC(=O)c1ccc(Cl)c([N+](=O)[O-])c1	x	x	x	n	n	x	x
COc1ccc(/C(N)=N/OC(=O)c2ccc(C)c([N+](=O)[O-])c2)cc1OC	n	n	n	n	n	x	x
CCOc1cc(C)c(Cl)cc1S(=O)(=O)NCCOC	n	32	59	n	n	n	n
COc1cc(CC(=O)Nc2ccc3nc(C)sc3c2)cc(OC)c1OC	n	n	56	n	n	n	n
N#CCC(=O)Nc1ccc(C(=O)NNC(=O)CCN2CCN(c3ccccc3)CC2)cc1	x	x	x	u	n	u	u
CCOc1ccccc1N1CCN(Cc2cccc(OC)c2OC)CC1	n	87.4	n	n	n	n	n
N/C(=N\OC(=O)c1ccccc1)c1ccncc1	n	n	n	n	n	x	x
SMILES	D2 PAM-1	D2 antagonist	D2 ag-1	D2 ag-2	D2 PAM-2	D3 arrestin ag	D2 ag-3
O=C(c1cccs1)N1CCN(Cc2cccc([N+](=O)[O-])c2)CC1	n	38	71	n	n	n	u
CCOC(=O)C(NC(=O)c1ccccc1Cl)(Nc1ccc(C(F)(F)F)cc1)C(F)(F)F (stereo not given)	n	n	n	n	n	n	n
Cc1sc(NC(=S)NC(=O)c2ccco2)c(C(N)=O)c1C	n	n	n	n	n	x	x
COc1ccc(NS(=O)(=O)c2cc(C(=O)N3CCC3)ccc2C)cc1	n	n	n	n	n	n	n
CC(C)n1cc(C(=O)N2CCCC(N3CCN(c4cccc(Cl)c4)CC3)C2)cn1 (stereo not given)	n	n	52	n	n	n	n
Cn1c(=O)[nH]c(=O)c2c1nc(N1CCN(CCO)CC1)n2Cc1ccccc1Cl	n	30	n	n	n	n	n
COC(=O)c1sccc1S(=O)(=O)N(CC(=O)Nc1c(C)cccc1C)c1ccc(C)c(C)c1	n	x	x	x	x	x	x
O=C(C1CCCN1C(=O)c1cccs1)N1CCN(Cc2ccc3c(c2)OCO3)CC1 (stereo not given)	n	36.6	63.0	n	n	n	n
CC(=O)c1ccc(NC(=O)C(C)N2CCN(C/C=C/c3ccccc3)CC2)cc1 (stereo not given)	n	47	n	n	n	u	n
Cn1ncc2c(NCc3ccc(Cl)cc3)ncnc21	n	x	n	x	x	x	x
C/C(=N\O)c1ccco1	n	n	n	n	n	n	n
O=C(Nc1cccc(-c2cscn2)c1)C1CCN(Cc2ccc(CO)o2)CC1	n	n	n	n	n	x	x
CCCSCCCNC(=O)Cn1nc(CC)n2c(cc3c(OC)cccc32)c1=O	n	n	40	n	n	n	n
CC(=O)Nc1ccc(OCC(O)CN2CCN(c3cccc(Cl)c3)CC2)cc1 (stereo not given)	n	83	76	u	n	u	u
O=C(O)c1ccccc1C(=O)N1CC=C(c2ccccc2)CC1	n	n	n	n	n	n	n
CC(Oc1cc2oc(=O)cc(-c3ccccc3)c2cc1Cl)C(=O)NCC1CCC(C(=O)O)CC1 (stereo not given)	n	43	43	n	n	n	n
CC(C)c1ccc(OCC(O)CN2CCN(c3ccc(F)cc3)CC2)cc1 (stereo not given)	n	x	n	x	x	x	x
O=C(NCc1ccccc1)c1ccc(C(=O)NCc2ccccc2)cc1	x	x	x	n	n	x	x
O=C1CC(c2ccco2)CC(O)=C1C=NCCN1CCNCC1 (stereo not given)	n	n	n	n	n	x	x
O=C(c1ccsc1)N1CCCC(N2CCN(c3cccc(Cl)c3)CC2)C1 (stereo not given)	n	n	n	n	n	x	x
